According to PubChem BioAssay AID1259422 (The Scripps Research Institute Molecular Screening Center, 2018):
In all, about 640,000 compounds went through this assay and about 9,300 (1.5%) were called active. No stated cut-off is given here; in the data, active means inhibition above about 32%; inactive means the rest. Many of the other results were omitted from the sample, so actives are more common in it than they were.

Assay: TEAD-YAP interaction inhibition, primary screen, TEAD-YAP interaction inhibitor project, luminescence, HEK-TIYL cells (AID 1259422);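 further: 0% = median of test compound wells and 100% = reference inhibitor wells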
Settings: TEAD-Gal4/YAP UAS-luciferase luminescence, at 9.12 µM, active compounds read high

Compound | inhibition
CCn1ccc(C(=O)Nc2sccc2C(=O)NC)n1 | 10.4% (inactive)
COC(=O)c1cc(NC(=O)Nc2cc(Cl)ccc2OC)cc(C(=O)OC)c1 | 0.04% (inactive)
COc1ccc(Nc2c(-c3ccccc3O)nc3cnccn23)cc1 | -0.84% (inactive)
Cc1cc(C)cc(C(=O)NCC(=O)OCC(=O)NC(N)=O)c1 | 1.58% (inactive)
Cc1nc(CC(=O)N2CCC(N3CCC(C(=O)N4CCOCC4)CC3)CC2)cs1 | -4.91% (inactive)
CCCC(=O)Nc1nc2ccc(S(=O)(=O)N(C)C)cc2s1 | -15.2% (inactive)
Cc1cc(O)cc2c1C(=O)/C(=C/c1cc3ccccc3o1)O2 | 71.4% (active)
Clc1ccccc1-c1cnn2c(N3CCOCC3)ccnc12 | 16.7% (inactive)
C#Cc1cccc(NC(=O)c2ccc(-c3ccccc3)cc2)c1 | -53.1% (inactive)
Cc1ccc2nc(-c3ccc(NC(=O)CSc4n[nH]c(N)n4)cc3)sc2c1 | 48.5% (active)
CCOC(=O)c1cc(S(=O)(=O)NCc2ccc(Cl)cc2)cn1C | 2.16% (inactive)
Cc1ccc(S(=O)(=O)N2CCCCC2CCNC(=O)C(=O)NCCO)cc1 (stereo unspecified) | -1.73% (inactive)
COc1cc(NS(=O)(=O)c2c(C)ccc3nsnc23)c2ncccc2c1 | -0.3% (inactive)
COc1ccc2nc(N3CCC(NCc4cccc(F)c4F)CC3)nc(C)c2c1 | 5.35% (inactive)
COc1ccccc1NC(=O)C(=O)NCc1ccc(Cl)cc1 | 1.06% (inactive)
Fc1cccc(-c2nnc3ccc4cc(C(F)(F)F)ccc4n23)c1 | -12.5% (inactive)
Cn1c(=O)n(Cc2ccc(F)cc2)c(=O)c2c1nc1oc(C(C)(C)C)cn12 | -6.69% (inactive)
O=C1NC2(CCN(C(=O)c3cccc4cccnc34)CC2)Nc2ccc(Cl)cc21 | 77.2% (active)
CCCN1CC=C2C(C1)C(c1cccc(C(F)(F)F)c1)C(C#N)=C(N)C2(C#N)C#N (stereo unspecified) | -14.9% (inactive)
O=C(NCCc1ccc(O)cc1)c1csc(Nc2ccc3ncccc3c2)n1 | -1.97% (inactive)
COc1ccc(C(=O)Nc2cc(C)nn2-c2nc3ccccc3[nH]2)cc1[N+](=O)[O-] | 10.1% (inactive)
COc1ccc(C(=O)N/C(=C/c2ccc([N+](=O)[O-])cc2)C(=O)Nc2cc(Cl)cc(Cl)c2)c(Cl)c1 | -19% (inactive)
O=C(CSc1n[nH]c(=O)[nH]c1=O)N/N=C/c1cccnc1 | 10.8% (inactive)
CCC1CN(Cc2cn(CC)nc2C)Cc2cc(OC)ccc2O1 (stereo unspecified) | 4.73% (inactive)

Compound | inhibition
CCc1ccc(NC(=O)C2CCN(S(=O)(=O)c3ccc4c(c3)CCC(=O)N4)CC2)cc1 | -10.1% (inactive)
Cc1nc2c(c(=O)[nH]1)CN(Cc1cccn1C)CC2 | -16.9% (inactive)
COc1ccc(N2Cc3cccc(C(=O)NCC(OC)OC)c3C2=O)cc1 | -8.73% (inactive)
Cc1cc(C)c2c(NCc3ccccc3F)n[nH]c2n1 | -16.5% (inactive)
Brc1ccc2ncnc(NCc3cccnc3)c2c1 | 34.6% (active)
Cc1ccc(C(C)C)c(OC(=O)c2cc(-c3ccc(Cl)cc3)nc3ccc(C)cc23)c1 | -8.87% (inactive)
O=C(CN1C(=O)/C(=C/c2ccccc2)Sc2ccccc21)N1CCCC1 | -1.18% (inactive)
OCCN1CCN(C(c2ccc(F)cc2)c2ccc3cccnc3c2O)CC1 (stereo unspecified) | 87.9% (active)
O=C(Nc1cccc2ccccc12)c1nc2c(nnn2Cc2ccc(F)cc2)c(=O)[nH]1 | -2.87% (inactive)
FC(F)(F)c1ccc(Cn2cnc3c(NCc4cccc(C(F)(F)F)c4)nc(Nc4ccc(N5CCOCC5)cc4)nc32)cc1 | 2.31% (inactive)
CCc1ccccc1N1C(=O)NC(=O)/C(=C\c2cc(C)n(-c3cccnc3)c2C)C1=O | -3.42% (inactive)
Cc1ccc(Nc2nc(-c3cccs3)cs2)cc1 | 64.2% (active)
CCc1ccccc1NC(=O)c1ccc(F)c(S(=O)(=O)NC2CCCCCC2)c1 | -8.09% (inactive)
CCCn1c(SCC(=O)N2CCc3ccccc32)nnc1-c1ccncc1 | -1.7% (inactive)
CCOc1cc(-c2nc3sc4c(c3c(=O)[nH]2)CCCC4)cc(Br)c1OCc1ccccc1F | -1.86% (inactive)
N#Cc1ccc(OCC(=O)Nc2ccc3c(c2)C(=O)c2ccccc2C3=O)cc1 | -21.1% (inactive)
CCC(=O)N1c2ccccc2C2=C(SC(C(=O)OC)=C(C(=O)OC)C23SC(C(=O)OC)=C(C(=O)OC)S3)C1(C)C | 3.65% (inactive)
Cc1cc(NC(=O)c2ccccc2Br)ccc1O | 77% (active)
Cc1cc(NC(=O)CSc2nc3cc4c(cc3cc2C#N)OCCO4)no1 | 2.38% (inactive)
CCc1ccc(N/C(SCc2cccc([N+](=O)[O-])c2)=C(/C#N)C(=O)NCc2ccco2)cc1 | -0.35% (inactive)
COC(=O)/C=C(C(=O)OC)/C(C(=O)OC)=C1\Nc2ccccc2NC1=O | 8.52% (inactive)
CCOC(=O)N1CCc2c(sc(NC(=O)/C=C/c3cccc([N+](=O)[O-])c3)c2C#N)C1 | 33.5% (active)
O=C(Nc1ccc(-c2nc3cccnc3s2)cc1)C1CCCC1 | 51.9% (active)
COc1ccc([N+](=O)[O-])cc1C1=N/C(=C/c2ccc(C(C)C)cc2)C(=O)O1 | 1.78% (inactive)

Compound | inhibition
CCc1nc2nonc2c2nc3ccccc3n12 | -7.01% (inactive)
O=C(Nc1ccc(Cl)c(Cl)c1)c1ccc(C(=O)Nc2ccc(Cl)c(Cl)c2)cc1 | -3.3% (inactive)
C=Cc1ccc(Cn2c(C(=O)O)c(CNCc3ccccc3OC)c3ccccc32)cc1 | 14.2% (inactive)
COc1ccccc1CN(Cc1cc2cccc(C)c2n2nnnc12)C(=O)C1CC1 | 6.49% (inactive)
Cc1nnc(NC(=O)CSc2nc(C(C)C)ccc2C#N)s1 | 62.8% (active)
COc1ccc2nc(NC(=O)CSc3nnnn3-c3ccccc3)sc2c1 | 8.33% (inactive)
O=[N+]([O-])c1ccc(Cl)c(S(=O)(=O)n2nnc3ccccc32)c1 | -1.22% (inactive)
CCOC(=O)c1ccc2c(c1)C(=O)N(c1ccc3ccccc3c1)C2=O | -2.85% (inactive)
CCn1c(SCC(=O)Nc2nc3ccc(OC)cc3s2)nc2cccnc21 | 3.19% (inactive)
COc1ccc(CCNC(=O)CCn2c(SCc3cccc(Cl)c3)nc3ccccc3c2=O)cc1OC | -6.64% (inactive)
Cc1csc(C(C#N)C(=O)COC(=O)c2sc3cc(F)ccc3c2Cl)n1 (stereo unspecified) | -0.66% (inactive)
COc1cc(C(=O)Nc2ccc(C(=O)O)cc2)c2ccccc2n1 | -2.83% (inactive)
O=C(Nc1cccc2c1C(=O)c1ccccc1C2=O)c1ccc(F)cc1 | -2.6% (inactive)
CC1=CN2C(=N)/C(=C/c3cc(C)n(-c4ccc(F)cc4)c3C)C(=O)N=C2S1 | -6.11% (inactive)
CC(=O)C1=C(c2ccc(C(C)(C)C)cc2)N(C(C)=O)n2cnnc2S1 | 84% (active)
O=C(/C=C/c1cccs1)N1CC[C@@H]2[C@H](CCCN2C(=O)c2ccc3[nH]ccc3c2)C1 | -4% (inactive)
CCOC(=O)c1c(NC(=O)/C=C/C(=O)O)sc(C)c1C | 28.1% (inactive)
COc1cccc(Nc2nc(-c3cc4cccc(OC)c4oc3=O)cs2)c1 | -12.4% (inactive)
CCN1C(=O)/C(=C\c2ccc(OC)cc2)SC1=S | 6.61% (inactive)
COC(=O)CNc1nc(Cl)nc(Nc2ccc(I)cc2C)n1 | -1.03% (inactive)
O=C1N=c2ccccc2=C1c1[nH]c(=S)n(-c2ccccc2)c1O | -4.63% (inactive)
O=C(Nc1cc(F)cc(F)c1)c1cccs1 | -5.52% (inactive)
O=C(Nc1nc2ccccc2s1)c1sc2ccccc2c1Cl | 38.5% (active)
N#CC(=C1C(=O)c2ccccc2C1=O)c1nc2ccccc2[nH]1 | -10.3% (inactive)

Compound | inhibition
CCOc1ccc(C(NC(=O)c2cc(OC)c(OC)c(OC)c2)c2cc(Cl)c3cccnc3c2O)cc1 (stereo unspecified) | 9.91% (inactive)
COC(=O)c1c(C)oc2ccc(NS(=O)(=O)c3cccc4cccnc34)cc12 | 28.9% (inactive)
COc1ccc(NC(=O)CCCc2nc(-c3ccc(OC)c(OC)c3)no2)cc1 | 1.43% (inactive)
COC(=O)c1ccc(Nc2ncnc3nc[nH]c23)cc1 | 12.4% (inactive)
O=C1C=C(Nc2ccc(O)cc2)c2ccccc2C1=O | 93.2% (active)
Oc1ccc(/C=N/Nc2nn[nH]n2)c(O)c1 | -11.8% (inactive)
CC(C)CC(NC(=O)C(Cc1ccccc1)NC(=O)OC(C)(C)C)C(=O)O (stereo unspecified) | 1.85% (inactive)
CN(C)c1cc(-c2nnc(SCc3ccccn3)n2C)nc(N(C)C)n1 | 1.09% (inactive)
NC(=O)Cn1c(=O)n(CCCCC(=O)NCc2ccccc2Cl)c(=O)c2ccccc21 | 2.5% (inactive)
CCCCCCCN1C(=O)c2c(Cl)c(Cl)c(Cl)c(Cl)c2C1=O | 5.39% (inactive)
COC(=O)C1=C(C)N(CC2CCCO2)C(=O)/C1=C\c1cc(C)n(-c2cccc(C)c2)c1C (stereo unspecified) | 0.89% (inactive)
COc1cc(C=O)ccc1OS(=O)(=O)c1ccc(Cl)cc1 | -7.3% (inactive)
CCOC(=O)c1ccc(NC(=O)COc2c(Br)cc(C=O)cc2OC)cc1 | -2.35% (inactive)
Cc1ccc(C(=O)NCCNc2ccc([N+](=O)[O-])cc2Cl)cc1 | 34.1% (active)
Fc1cnc(Nc2ccc(Cn3ccnc3)cc2)nc1-c1cccc(N2CCOCC2)c1 | 84.8% (active)
CCN(C(=O)C1CCC1)c1nnc(-c2ccc(OC)cc2)s1 | -89.3% (inactive)
C=CCn1c(SCC(=O)N2CCCCCC2)nc2scc(-c3ccc(C)o3)c2c1=O | -7.67% (inactive)
O=C(c1cc(-c2ccccc2Cl)on1)N1CCCCC1 | 0.6% (inactive)
Cn1c(/C(C#N)=C\c2ccc(-c3ccc(S(N)(=O)=O)cc3)o2)nc2ccccc21 | 36.2% (active)
COCCCNc1ncnc2sccc12 | -4.31% (inactive)
COC(=O)C1=C(C)N=c2s/c(=C/c3ccc(N(C)C)cc3)c(=O)n2C1c1ccccc1Cl (stereo unspecified) | -14.2% (inactive)
COc1ccccc1-n1nnc(C(=O)NC2CCCc3ccccc32)c1N (stereo unspecified) | 45.5% (active)
COc1ccc2c(c1)CC(C(=O)Nc1nc3ccc(-c4cn[nH]c4C)cc3s1)CO2 (stereo unspecified) | 53.5% (active)
CCCn1c(=O)[nH]c2c(C(N)=O)nc(-c3cn(C)nc3C)nc21 | -23% (inactive)
